# Screen size: about 59,000 compounds; about 6,500 (11%) were called active. Roughly 15% stayed inconclusive and do not appear here. No stated cut-off is given here; in the data, active means max dye-equivalent concentration above about 10 nM; inconclusive means mostly about 1.1 nM to 9.6 nM; inactive means weaker than that. Many of the other results were omitted from the sample, so actives are more common in it than they were.
# Assay: qHTS Assay for Spectroscopic Profiling in A350 Spectral Region
# Details: Compound autofluorescence, 340/450 nm, Alexa 350 dye-equivalents; stronger effect = higher value
row,SMILES,max dye-equivalent concentration
1,O=C1CC(c2cccc(F)c2)C2=C(CCCC2=O)N1 (stereo not given),inactive
2,CCOC(=O)N1CCN(C(=O)CNC(=O)Cc2ccc(Cl)cc2)CC1,inactive
3,O=C(NCc1ccccn1)c1c(O)c2c([nH]c1=O)CCCC2,inactive
4,N=c1n(Cc2ccc(Cl)cc2)c2ccccc2n1CC(O)c1ccco1 (stereo not given),11 nM (active)
5,O=C(COC(=O)C12CC3CC(CC(C3)C1)C2)NCc1ccco1,16 nM (active)
6,C=CCN(c1ccc(C(N)=O)cc1)S(C)(=O)=O,inactive
7,CN1CCN(c2nc3c(c(=O)[nH]c(=O)n3C)n2Cc2cccc3ccccc23)CC1,inactive
8,COc1ccccc1CNc1ncncc1-c1cccc(NS(C)(=O)=O)c1,inactive
9,c1ccc2[nH]c(NCCN3CCOCC3)nc2c1,inactive
10,O=C(CCCN1C(=O)CCC1=O)Nc1ccc(Cl)c(C(F)(F)F)c1,inactive
11,CCOC(=O)c1ccc(NC(=O)CSc2nnc(COc3ccccc3OC)n2C)cc1,inactive
12,O=C(Nc1cccc2c1CCCC2)C1CCN(C(=O)NC2CCCCC2)CC1,inactive
13,COCCn1c(=O)[nH]c2cc(C(=O)NCc3cccnc3)ccc2c1=O,38 nM (active)
14,C=CCNC(=O)CCCC(=O)NCC=C,inactive
15,COc1cc(C(=O)Nc2oc(-c3ccccc3)c(-c3ccccc3)c2C#N)cc(OC)c1OC,11 nM (active)
16,Cc1nc2ccccc2cc1O,2500 nM (active)
17,O=C(CSc1nnc(-c2cccs2)n1-c1ccccc1)NCc1ccco1,11 nM (active)
18,CSCCC(NS(=O)(=O)/C=C/c1ccccc1)C(=O)N1CCC(C)CC1 (stereo not given),inactive
19,Cc1cc(C(F)(F)F)n2ncc(-c3ccccc3)c2n1,12 nM (active)
20,CCn1nc(NC(=O)c2ccco2)c2cc3ccc(C)cc3nc21,86 nM (active)
21,Cc1c(C(=O)OCc2cc(=O)n3cc(Br)ccc3n2)oc2ccccc12,inactive
22,COc1ccc(C(=O)N2CCC3(CCCN(C(c4ccccc4)c4ccccc4)C3)CC2)cc1,inactive
23,Cc1cccc(OCc2nnc(SCn3nnc4ccccc4c3=O)o2)c1,inactive
24,COc1cccc(-c2nc(S(=O)(=O)c3ccccc3)c(N3CCOCC3)o2)c1,inactive
25,CC(=NCc1ccc2c(c1)OCO2)C1=C(O)c2ccccc2C1=O,inactive
26,CC1(C)CC(=O)c2cc(OCC(=O)NCC3CCCO3)ccc2O1 (stereo not given),1600 nM (active)
27,C[C@H](CCC(=O)NCC(=O)O)[C@H]1CC[C@H]2[C@H]3[C@@H](C[C@@H](O)[C@]12C)[C@]1(C)CC[C@H](O)C[C@@H]1C[C@@H]3O,inactive

row,SMILES,max dye-equivalent concentration
1,O=S(=O)(c1cccs1)N1CCc2ccccc2C1,inactive
2,CC(=O)N1CCC2(CCCN(Cc3ccc(C#N)cc3)C2)CC1,inactive
3,CCS(=O)(=O)N1CCCC(C(=O)NCCCN(C)Cc2ccccc2)C1 (stereo not given),inactive
4,Cc1ccc(-n2ncc3c2ncn2nc(-c4ccco4)nc32)c(C)c1,inactive
5,CC(C)(C)n1nnnc1C(c1cccs1)N(Cc1cccnc1)CC1CCCO1 (stereo not given),inactive
6,CC1(C)Cc2c(sc3nc4n(c(=N)c23)CCCCC4)CO1,inactive
7,O=C1c2ccccc2C(=O)N1CCc1nn[nH]n1,inactive
8,CCOc1ccc2c(c1)cc(CN(C(=O)CC)C1CCCCC1)c1nnnn12,inactive
9,c1ccc2c(CNn3cnnc3)cccc2c1,inactive
10,O=C1NC(=O)[C@@](Cc2ccccc2)(c2cccnc2)N1,inactive
11,COc1ccc(OCCCC(=O)Nc2nnc(C3CCCO3)s2)cc1 (stereo not given),inactive
12,O=S(=O)(N1CCOCC1)N1CCN(c2ccccc2F)CC1,inactive
13,Cc1nnc(SCC(=O)N2CCc3ccccc32)n1-c1ccccc1,inactive
14,c1nc(COc2nsnc2N2CCOCC2)cs1,inactive
15,O=C(Nc1cccnc1)c1ccc2c(c1)OCO2,inactive
16,O=C(Nc1cccc(F)c1)N1CC2(CCN(C(=O)c3csnn3)CC2)C1,inactive
17,CC(=NCC1CCCO1)c1c(O)[nH]c(=O)[nH]c1=O (stereo not given),inactive
18,Cc1ccccc1N1C(=O)C2ON(c3ccccc3)C(c3ccncc3)C2C1=O (stereo not given),inactive
19,CN(C)CCCn1c(N)c(C#N)c2nc(C#N)c(C#N)nc21,620 nM (active)
20,COC(=O)c1[nH]c2ccccc2c1NS(=O)(=O)c1ccc(OC)cc1OC,inactive
21,Cn1cccc1C(=O)N1CCC[C@@]2(CCN(Cc3nccs3)C2)C1,inactive
22,CC1CN(C2CCCCC2)c2nc3c(c(=O)n(C)c(=O)n3C)n2C1 (stereo not given),inactive
23,Cc1cc(C)c2c(n1)nn1c(N3CCN(c4cccc(Cl)c4)CC3)cc(C)nc21,110 nM (active)
24,COC(=O)c1cccc(NC(=O)CN2CCC(NC(=O)c3cc(OC)c(OC)c(OC)c3)CC2)c1,inactive
25,Cc1ccc(-c2nnn(CC(=O)N(CCO)C(C(=O)NC(C)(C)C)c3ccncc3)n2)cc1 (stereo not given),inactive
26,CN1CCN(CC(=O)C23CC4CC(CC(C4)C2)C3)CC1,inactive
27,CCN(CC)C(=O)C1CCC(C)(C(=O)O)C1(C)C (stereo not given),inactive

row,SMILES,max dye-equivalent concentration
1,CCOc1cccc(/C(O)=C2/C(=O)C(=O)N(CCOC)C2c2ccncc2)c1 (stereo not given),inactive
2,Cn1cc(-c2nc3cnc(N4CCNCC4)nc3n(CCC#N)c2=O)c2ccccc21,inactive
3,c1ccc(-c2nnc3n2NC(c2ccc4c(c2)OCO4)S3)cc1 (stereo not given),inactive
4,O=C(O)[C@@H](S)[C@H](S)C(=O)O,inactive
5,Cc1nc2nc[nH]n2c(=O)c1NC(=O)c1cccc(OCC(C)C)c1,inactive
6,O=C(Oc1cccnc1)c1cc2ccccc2oc1=O,96 nM (active)
7,C=CCn1c(=O)c2ccccc2n2c(SCC(=O)N3CCCc4ccccc43)nnc12,inactive
8,C[N+](C)(CCCCCC[N+](C)(C)CCCN1C(=O)c2cccc3cccc(c23)C1=O)CCCN1C(=O)c2cccc3cccc(c23)C1=O,260 nM (active)
9,COc1cccc(Cn2c(=O)c(-c3ccccc3)nc3cnc(OC)nc32)c1,inactive
10,COc1ccc2nc(NC(=O)c3ccc(Br)s3)sc2c1,550 nM (active)
11,O=C(CSc1nnc(-c2ccco2)n1CC1CCCO1)c1ccccc1 (stereo not given),inactive
12,COc1ccc(C(=O)Cn2nnc(-c3ccc(N4CCOCC4)cc3)n2)cc1OC,inactive
13,COc1ccc(CN(C(=O)c2cccs2)c2nccs2)cc1OC,inactive
14,Cn1c(SCC(=O)c2cccs2)nnc1-c1ccco1,inactive
15,COC(=O)c1ccccc1NC(=O)Cn1nc(C(F)(F)F)c2c1CCC2,inactive
16,CCOc1ccc(-c2nnn(CC(=O)N3CCN(c4ccc(OC)cc4)CC3)n2)cc1OCC,inactive
17,O=C1CCC(=O)N1CCOP1(=O)COc2ccccc2OC1,inactive
18,O=C1c2ccccc2C(=O)N1c1ccccc1S(=O)C(F)(F)F (stereo not given),inactive
19,O=C(COc1ccc2c3c(c(=O)oc2c1)CCC3)NC1CCCCC1,82 nM (active)
20,O=C(NCc1cn2ccsc2n1)Nc1cccc(Cl)c1,inactive
21,CC(=O)NC(Cc1ccc(F)cc1)C(=O)O (stereo not given),inactive
22,CC(=O)Nc1ccn(Cc2c(F)cccc2Cl)n1,inactive
23,CCCSc1nc2c(c(=O)n(C)c(=O)n2C)n1Cc1ccc(C)cc1,inactive
24,Cn1cccc1C(=O)N1CCC2(CC1)CN(c1cccc(-c3ccccc3)c1)C2,inactive
25,CC(C)c1nc(-c2ccccn2)no1,inactive
26,O=C(Nc1cccc(F)c1)N1CC2(CCN(C(=O)c3cnccn3)CC2)C1,inactive
27,COc1ccc(CCn2c(-c3ccco3)nc3nc4ccccc4nc32)cc1OC,11 nM (active)

row,SMILES,max dye-equivalent concentration
1,COc1ccc(Cc2nnc(NC(=O)Cc3cccs3)s2)cc1,inactive
2,COc1ccc(-c2nc(SCC(=O)N3CCOCC3)n[nH]2)cc1,inactive
3,C=CCn1c(SCc2cc(C(=O)OC)c(C)o2)nnc1-c1ccncc1,inactive
4,CCC(c1nnnn1C1CCCC1)N(Cc1cccs1)Cc1cc2cccc(C)c2[nH]c1=O (stereo not given),inactive
5,Cc1ccc(Oc2nc3ccccc3n3c(C)nnc23)cc1,inactive
6,CCCC1C(c2ccccc2)C(C#N)(C#N)C2(C#N)CC1(N)NC2=O (stereo not given),inactive
7,COc1ccc(C2CC(c3ccc(C)cc3)Nc3nc(N)nn32)cc1 (stereo not given),2800 nM (active)
8,Cc1ccc(SCCN2C(=O)NC(C)(C)C2=O)cc1,inactive
9,COc1cccc(-n2cc3c(c2-c2ccccc2)c(=O)n(C)c(=O)n3C)c1,10 nM (active)
10,CCCc1nc2c3cnn(-c4cccc(Cl)c4)c3ncn2n1,inactive
11,CCN1C(=O)C(C(=O)NC(C)c2ccccc2)C2CC1(C)Oc1ccccc12 (stereo not given),inactive
12,O=C(CCN1C(=O)c2ccncc2C1=O)Nc1ccc2c(c1)OCCO2,inactive
13,O=C1CC(c2ccccc2)C(=O)N1c1cccc(O)c1 (stereo not given),inactive
14,COc1c(F)c(F)c(-c2csc(N)n2)c(F)c1F,15 nM (active)
15,O=C(CSc1nc2[nH]ncc2c(=O)n1-c1ccccc1)N1CCCc2ccccc21,inactive
16,COc1ccc(C2C(C(=O)N3CCN(c4ccc(OC)cc4)CC3)c3ccccc3C(=O)N2C)cc1 (stereo not given),inactive
17,CCCCSc1nnc(-c2ccc(NC(=O)CC)cc2)n1C,inactive
18,O=C(Nc1c[nH]c(=O)[nH]c1=O)Oc1ccccc1,inactive
19,Cc1ccccc1OCCC(=O)Nc1c(C)n(C)n(-c2ccccc2)c1=O,inactive
20,CN(C(=O)CSc1nnnn1-c1ccccc1)C1CCCCC1,inactive
21,CCOCCCNC(=O)c1c[nH]c2cc(C)ccc2c1=O,inactive
22,Cc1nc2cnc(N3CCN(C)CC3)nc2n(C[C@H]2CCCO2)c1=O,59 nM (active)
23,Cc1cc(C)c2nc3c(c([C@H](O)[C@@H]4CCCCN4)c2c1)CC/C3=C/c1ccc(Cl)cc1,inactive
24,Cc1cc(O)ccc1-c1cnc2ccccc2n1,inactive

# Source: PubChem BioAssay AID590 (National Center for Advancing Translational Sciences (NCATS), 2007)
